Measurements published in PubChem BioAssay AID1347434 (National Center for Advancing Translational Sciences (NCATS), 2020).
Several values for one entry are separate records, joined by “and”; a condition that tells them apart may be missing. Equal entries are not always repeated. The whole screen tested about 1,200 compounds, of which about 30 (2%) were called active. Roughly 23% stayed inconclusive and do not appear here. The list comes from a sample in which actives are over-represented; it also holds similar structures and randomly drawn compounds. A number with no mark means an inactive call. Calls follow the shape of the dose curve; as a rule, active = well fitted inhibition curve with a large enough effect; inconclusive = small, poorly fitted or top-dose-only effect; inactive = flat fitted curve, though single readings scatter.

target: Single-stranded DNA cytosine deaminase (Homo sapiens) (UniProt Q9GZX7); test: Confirmatory qHTS assay for inhibitors of Activation Induced Cytidine Deaminase (AID): AID signals; details: recombinant AID, FRET deamination/UDG coupled fluorescence, 4 h; series mostly up to 115 µM; activity, negative = inhibition: at the top concentration
Sequence (Q9GZX7 whole entry, looked up): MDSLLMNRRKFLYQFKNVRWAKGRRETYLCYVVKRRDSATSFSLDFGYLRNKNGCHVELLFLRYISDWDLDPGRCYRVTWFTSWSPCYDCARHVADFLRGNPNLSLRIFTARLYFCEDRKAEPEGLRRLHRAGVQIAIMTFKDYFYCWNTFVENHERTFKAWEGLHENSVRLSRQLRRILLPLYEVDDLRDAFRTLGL
Text: Assay Provider (PI) Patricia Gearhart Ph.D. National Institute on Aging National Institute of Health (NIH), Bethesda, MD Assay Provider (PI) Rahul Kohli Ph.D. Perelman School of Medicine University of Pennsylvania, Philadelphia, PA Activation-Induced Deaminase (AID) is a cytosine deaminase which converts cytosine into uracil within stretches of ssDNA. The presence of uracil in DNA initiates a cascade of mutagenic DNA repair to introduce point mutations and DNA double strand breaks. Specific targeting of AID to the immunoglobulin heavy chain loci (Igh) promotes mutagenesis in the antibody variable region for somatic hypermutation (SHM) or switch regions leading to class switch recombination (CSR). However, AID also plays a role in accumulating unnecessary mutations across the genome. Mis-targeting of AID results in the initiation of tumor development and leads to greater drug resistance among cancer cells when continually expressed. To identify an AID inhibitor, a small molecule library will be screened in collaboration with NCATS core facility at NIH. To confirm biological function, inhibitors will be examined in an in vitro murine B-cell activation assay and subsequent secondary validation screens. Top molecules will be further screened to identify inhibitory efficacy against a wild type primary splenocytes assay. Using these approaches, we hope to identify a small molecule with great efficacy and low toxicity for use as a molecular probe to further characterize AID's intricacies, or even as a therapeutic. A FRET based analysis of cytosine deamination, was developed to identify potential inhibitors of AID catalytic activity. This screen has two signal output, Read 1 evaluates the AID inhibition response. The second readout (Read 2) evaluates UDG response and is uses as a counterscreen to exclude false positive inhibitors. Inhibition in AID and inactivity in the UDG signal is the desired outcome for this assay.
PROTOCOL TABLE SEQUENCE No. (e.g., 1, 2, 3, etc.); […] (e.g., Cells, Incubation, Reagent, etc.); VALUE; DESCRIPTION 1a; Reagent; 3 uL; [4/3x] 1 uM AID/2.67 U/mL UDG 1b; Reagent; 3 uL; 2 U/mL UDG 1c; Reagent; 3 uL; 1 uM AID 2a; Compound; 46 nL; Follow-up plates (0.64 uM - 10 mM) 2b; Control; 46 nL; ATA (16.4 nM - 10 mM) 3; Time; 10 min; incubation at room temperature 4; Reagents; 1 uL; [4x] 250 nM DJC20 / 250 nM DJC23 [Substrate] 5; Time; 4 hr; incubation at room temperature 6; Reagent; 4 uL; [2x] 250 mM NaOH 7; Time; 15 sec; centrifuge at 1000 rpm 8; Time; 30 min; incubation at room temperature 9a; Detection; fluorescence (Read 1: AID); EnVision (PerkinElmer) plate reader, 540 excitation and 590 emission filters 9b; Detection; fluorescence (Read 2: UDG); EnVision (PerkinElmer) plate reader, 560 excitation and 665 emission filters NOTES (numbers refer to sequence above) 1a; Reagents were dispensed in a medium-binding black solid-bottom Greiner plates (789176F) using a BioRptr liquid dispenser. Dispense 3 uL of [4/3x] 1 uM AID (provided by Kohli lab) and [4/3x] 2 U/mL UDG (NEB M0280L) into columns 1, 2, 5 to 48. 1b; Dispense 3 uL of [4/3x] 2 U/mL UDG into column 3. 1c; Dispense 3 uL of [4/3x] 1 uM AID into column 4. 2a; Compound ([…] [uM]: 0.64; 3.2; 16; 80; 400; 2,000; 10,000; 20,000) double pin-transferred (Dip Factor = 2) using the Kalypsys (Wako USA) pintool equipped with a 1536 pinhead for a final concentration range of 7.32 nM - 114 uM. 2b; 10 mM Aurintricarboxylic Acid (Sigma A1895) (ATA, 8-point, n = 2, 1:2.5 dilution in column 2) double pin-transferred (Dip Factor = 2) using the Kalypsys (Wako USA) pintool equipped with a 1536 pinhead for a [final] range of 186 nM - 114 uM. 3; Room temperature incubation. 4; Dispense 1 uL of substrate mixture from the Kohli lab [4x] […] DJC20 and [4x] 250 nM DJC23 into columns 1 to 48 . 5; Room temperature incubation. 6; Dispense 4 uL of […] [2x] 250 mM NaOH into columns 1 to 48. 7; Centrifugation step to remove bubbles. […]
% is scaled to controls: 0 for no effect and ±100 for the full control effect; potency is read from the fitted curve at half-maximal effect.

| Compound | activity, negative = inhibition | Potency |
| --- | --- | --- |
| CCC(Sc1nc2c(sc3ccccc32)c(=O)n1CCc1ccc(OC)c(OC)c1)C(=O)N(CC)CC (stereo not given) | -18.2% | – |
| CCc1ccc(CNC(=O)C(CC)n2nc(C)c3c(C)n(-c4ccccc4)nc3c2=O)cc1 (stereo not given) | -18.2% | – |
| C[N+](C)(CCCCCC[N+](C)(C)CCCN1C(=O)c2cccc3cccc(c23)C1=O)CCCN1C(=O)c2cccc3cccc(c23)C1=O | – | 5.01 µM (active) |
| COC(=O)c1ccc(Cl)cc1NC(=O)Nc1nnc(N(C)Cc2ccccc2)s1 | -11.9% | – |
| Cc1ccc(Cl)cc1N1CCN(CCCNC(=O)c2ccc3nc(N4CCCCC4)sc3c2)CC1 | -4.77% | – |
| CCc1ccc(OCC(=O)N(Cc2ccc(C(C)C)cc2)C2CCS(=O)(=O)C2)cc1 (stereo not given) | -7.21% | – |
| COc1cc(/C=C(\C#N)C(=O)Nc2nnc(C(F)(F)F)s2)ccc1OCc1ccc(C(F)(F)F)cc1C(F)(F)F | – | 31.6 µM (active) |
| O=C(CSc1nc2ccccc2nc1Cc1ccccc1)Nc1ccccc1C(F)(F)F | 1.65% | – |
| Cc1ccc(-n2cnc3cc(C(=O)NCCC4=CCCCC4)ccc32)c(C)c1 | -13.5% | – |
| Cc1ccc(S(=O)(=O)N2CCCC2C(=O)Nc2ccc(Br)cc2)cc1 (stereo not given) | -1.15% | – |
| COc1ccc(-c2coc3c2c(C)cc2oc(=O)c(CC(=O)O)c(C)c23)cc1 | – | 50.1 µM (active) |
| Cc1ccc(C2CCN(C(=O)c3cnn(-c4cccc(Cl)c4)c3C3CCN(C(=O)OC(C)(C)C)CC3)C2)cc1 (stereo not given) | -1.75% | – |
| Cc1ccc(C)c(N2CCN(C(=O)c3ccc4c(c3)N(Cc3ccc(F)cc3)C(=O)c3ccccc3S4=O)CC2)c1 (stereo not given) | -0.614% | – |
| Cc1cccc(N2CCN(C(=O)c3sc4nc5n(c(=O)c4c3C)CCC5)CC2C)c1 (stereo not given) | -8.89% | – |
| CC(C)(Sc1ccc(CCN(CCCCC2CCCCC2)C(=O)NC2CCCCC2)cc1)C(=O)O | – | 31.6 µM (active) and 112 µM (active) |
| Cc1cccc(C(=O)Nc2sc3c(c2C(=O)O)CCCC3)c1 | -16.9% | – |
| CCC1CCCCN1C(=O)CSc1nc2c([nH]c3ccccc32)c(=O)n1-c1cccc(OC)c1 (stereo not given) | -12.2% | – |
| CCOC(=O)CSc1nnc2n(-c3ccccc3)c(=O)c3c4c(sc3n12)CC(C(C)(C)C)CC4 (stereo not given) | -11.7% | – |
| CCOc1ccc(CN2CCc3nc(Nc4ccc(OC)cc4OC)ncc3C2)cc1 | -2.62% | – |
| O=C(CSc1nc(-c2ccc(F)cc2)nc2c1Cc1ccccc1O2)Nc1cccc(C(=O)O)c1 | – | 31.6 µM (active) |
| Cc1nc2c(-c3ccccc3)c(C)nn2c(C)c1CCC(=O)N1CCN(c2ccccc2)CC1 | -7.22% | – |
| CCCCSCCCNC(=O)c1cn(CC)c2ccc(S(=O)(=O)N(C)C3CCCCC3)cc2c1=O | -21.7% | – |
| C=CCc1ccccc1OCCSc1nc(-c2ccc(C(C)(C)C)cc2)nc2cc(=O)[nH]n12 | -11.2% | – |

| Compound | activity, negative = inhibition | Potency |
| --- | --- | --- |
| CC1=Nc2cc(C(=O)N3CCC(C)CC3)ccc2Sc2ccc(Cl)cc21 | -5.99% | – |
| COc1ccc(CC(=O)Nc2sc3c(c2C(=O)Nc2cccc(Cl)c2)CCCCC3)cc1 | 2.52% | – |
| Cc1cccc(C)c1OCC(=O)N(Cc1ccco1)Cc1ccco1 | -0.167% | – |
| COc1ccc(C(=O)NCC(c2cccnc2)N2CCc3ccccc32)cc1 (stereo not given) | 1.56% | – |
| COc1cccc(-c2nc(CS(=O)CC(=O)N3CCN(c4cccc(C(F)(F)F)c4)CC3)c(C)o2)c1 (stereo not given) | -23.9% | – |
| CCCN(CCC)CCCNC(=O)c1cc2c(-c3ccc(Cl)cc3)nn(C)c2s1 | -20.4% | – |
| COc1ccc(OC)c(NC(=O)N2CC(C)Oc3ccc(C)cc32)c1 (stereo not given) | -7.39% | – |
| CCn1c(SCc2ccc(F)cc2Cl)nc(=O)c2c(C(=O)OC)cc(C3CC3)nc21 | -28.3% | – |
| Cc1cccc(Cn2c(=O)n3nc(-c4ccccc4)nc3c3ccccc32)c1 | -4.38% | – |
| CN1CCN(c2nc3c(S(=O)(=O)c4ccc(Cl)cc4)nnn3c3ccsc23)CC1 | -27.7% | – |
| O=C(CSC1=Nc2ccccc2N=C(c2ccc(F)cc2)C1)Nc1cccc(C(F)(F)F)c1 | -7.07% | – |
| Cc1ccc(Cl)cc1NC(=O)C(C)n1nc(-c2ccccc2)ccc1=O (stereo not given) | -16.4% | – |
| Cc1oc(-c2cccc(Br)c2)nc1Cn1c(SCc2cccc(F)c2)nc2cccnc21 | 0.648% | – |
| Cc1cccc(N2CCN(C(=O)C3CCCN(C(=O)c4cc5sccc5n4C)C3)CC2)c1C (stereo not given) | -19.6% | – |
| CC(C)(C)OC(=O)N1CCC(c2c(C(=O)NCCN3CCC(Cc4ccccc4)CC3)cnn2-c2ccccc2)CC1 | -19.5% | – |
| CCc1ccc(CNC(=O)c2cnc3sc(N(CC)CC)nn3c2=O)cc1 | -15.7% | – |
| COc1cc(Cl)c(C)cc1NC(=O)CSc1ncc(S(=O)(=O)c2ccc(C(C)(C)C)cc2)c(=O)[nH]1 | -18.9% | – |
| CCOC(=O)c1ccc(N2C(=O)c3[nH]nc(-c4ccccc4)c3C2c2ccc(CC)cc2)cc1 (stereo not given) | -2.39% | – |
| CC(C)c1ccc(S(=O)(=O)c2cnc(SCC(=O)Nc3cccc(C(F)(F)F)c3)nc2N)cc1 | -5.26% | – |
| CCCCCCCCc1ccc(-c2ccc(C(=O)O)cc2)cc1 | – | 35.5 µM (active) |
| CCOC(=O)c1c(C)n(-c2ccccc2)c2ccc(OC(=O)c3ccccc3NC(=O)C(C)(C)C)cc12 | 11.3% | – |
| CCc1nn(CCCC(=O)N2CCN(c3cc(Cl)ccc3C)CC2)c(=O)c2cc3occc3n12 | -25% | – |
